According to paper PMC7862700, “An all-to-all approach to the identification of sequence-specific readers for epigenetic DNA modifications on cytosine”:

How the values were obtained:
Assay in all cases: DAPPL (digital affinity profiling via proximity ligation, sequencing); 10 mM Tris-HCl pH 7.5, 50 mM NaCl, 1 mM DTT, 4% glycerol, room temperature, 30 min; GST-TFs on glutathione beads, 16-mer random dsDNA library, 0.1% formaldehyde crosslink after washing; high values mean tight binding
Conditions in all cases: protein: recombinant; tags: N-terminal GST; dsDNA, one strand shown
[1] = target: T1, ERF (Homo sapiens, UniProt P50548 1-548)
T1 sequence: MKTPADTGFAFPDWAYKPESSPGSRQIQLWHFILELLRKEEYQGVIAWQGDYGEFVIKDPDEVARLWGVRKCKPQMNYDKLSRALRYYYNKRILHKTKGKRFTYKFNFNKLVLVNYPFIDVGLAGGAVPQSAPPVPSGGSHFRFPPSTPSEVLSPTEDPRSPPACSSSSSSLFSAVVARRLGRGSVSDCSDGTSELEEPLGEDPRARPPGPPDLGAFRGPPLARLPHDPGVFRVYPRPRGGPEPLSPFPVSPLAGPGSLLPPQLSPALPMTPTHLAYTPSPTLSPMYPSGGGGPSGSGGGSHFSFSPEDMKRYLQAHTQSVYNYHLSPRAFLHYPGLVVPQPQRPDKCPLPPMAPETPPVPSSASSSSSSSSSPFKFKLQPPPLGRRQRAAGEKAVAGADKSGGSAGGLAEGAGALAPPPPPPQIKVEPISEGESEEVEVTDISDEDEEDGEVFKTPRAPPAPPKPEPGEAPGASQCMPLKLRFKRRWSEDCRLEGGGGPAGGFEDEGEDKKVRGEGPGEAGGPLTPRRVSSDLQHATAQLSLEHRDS
Summary of the method: (§1)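 Sequencing on an Illumina NextSeq500 followed washing, crosslinking with 0.1% formaldehyde, proximity ligation (BsaI/T4 ligase, 1 h, 37 °C) and PCR amplification of pools that had been incubated for 30 min at room temperature with 200 nmole of a random double-stranded 16-mer DNA library in Tris/NaCl/DTT/glycerol buffer. Each pool held DNA-barcoded human transcription factors, expressed in yeast as GST fusions and captured on glutathione beads, plus a tag-only sample. Binding signal is a hexamer's read frequency for a factor divided by its frequency in the tag-only sample.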

[2] = target: T2, ETV3L (Homo sapiens, UniProt Q6ZN32 1-361)
T2 sequence: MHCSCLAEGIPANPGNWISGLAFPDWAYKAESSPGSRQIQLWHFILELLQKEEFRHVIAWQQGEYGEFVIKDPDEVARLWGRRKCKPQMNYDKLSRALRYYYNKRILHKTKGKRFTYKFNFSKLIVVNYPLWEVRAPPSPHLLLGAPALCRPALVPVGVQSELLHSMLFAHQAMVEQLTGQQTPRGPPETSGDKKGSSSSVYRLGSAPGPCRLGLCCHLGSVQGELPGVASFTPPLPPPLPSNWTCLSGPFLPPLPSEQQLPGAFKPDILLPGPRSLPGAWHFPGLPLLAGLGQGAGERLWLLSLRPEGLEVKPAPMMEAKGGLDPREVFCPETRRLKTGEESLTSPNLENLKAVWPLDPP
Summary of the method: as §1

[3] = target: T3, ETS2 (Homo sapiens, UniProt P15036 1-469)
T3 sequence: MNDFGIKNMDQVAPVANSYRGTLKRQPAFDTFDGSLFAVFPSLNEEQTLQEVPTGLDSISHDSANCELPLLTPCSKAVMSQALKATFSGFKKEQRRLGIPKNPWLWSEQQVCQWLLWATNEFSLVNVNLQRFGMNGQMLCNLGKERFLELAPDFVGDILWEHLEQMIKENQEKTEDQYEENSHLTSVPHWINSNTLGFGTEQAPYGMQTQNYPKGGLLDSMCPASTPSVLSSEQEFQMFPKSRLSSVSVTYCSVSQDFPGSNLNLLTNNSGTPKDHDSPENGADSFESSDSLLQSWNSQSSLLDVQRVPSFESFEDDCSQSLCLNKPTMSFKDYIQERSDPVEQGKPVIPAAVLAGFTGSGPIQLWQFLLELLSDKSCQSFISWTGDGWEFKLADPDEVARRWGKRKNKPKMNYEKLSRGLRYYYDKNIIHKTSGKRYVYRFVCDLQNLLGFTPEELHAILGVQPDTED
Summary of the method: as §1

[4] = target: T4, SPDEF (Homo sapiens, UniProt O95238 1-335)
T4 sequence: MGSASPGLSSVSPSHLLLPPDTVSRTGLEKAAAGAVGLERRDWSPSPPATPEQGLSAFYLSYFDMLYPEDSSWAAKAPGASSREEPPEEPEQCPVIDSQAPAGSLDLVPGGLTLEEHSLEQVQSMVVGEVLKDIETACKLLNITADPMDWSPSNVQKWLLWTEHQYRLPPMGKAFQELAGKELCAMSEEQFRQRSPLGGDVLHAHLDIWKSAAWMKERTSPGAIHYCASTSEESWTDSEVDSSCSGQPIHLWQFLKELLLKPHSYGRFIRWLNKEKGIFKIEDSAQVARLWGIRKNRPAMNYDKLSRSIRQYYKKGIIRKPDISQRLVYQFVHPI
Summary of the method: as §1

[5] = target: T5, ETV7 (Homo sapiens, UniProt Q9Y603 1-341)
T5 sequence: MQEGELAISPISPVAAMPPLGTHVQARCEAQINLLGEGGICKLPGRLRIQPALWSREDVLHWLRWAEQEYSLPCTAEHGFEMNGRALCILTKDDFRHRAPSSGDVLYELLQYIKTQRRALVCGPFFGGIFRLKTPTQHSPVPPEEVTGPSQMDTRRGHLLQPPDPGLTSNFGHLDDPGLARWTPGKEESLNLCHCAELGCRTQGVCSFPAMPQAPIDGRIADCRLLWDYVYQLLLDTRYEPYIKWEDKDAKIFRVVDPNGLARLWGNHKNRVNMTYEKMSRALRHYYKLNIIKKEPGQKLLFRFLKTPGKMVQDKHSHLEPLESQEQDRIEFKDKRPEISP
Summary of the method: as §1

[6] = target: T6, ELF5 (Homo sapiens, UniProt Q9UKW6-2 1-255)
T6 sequence: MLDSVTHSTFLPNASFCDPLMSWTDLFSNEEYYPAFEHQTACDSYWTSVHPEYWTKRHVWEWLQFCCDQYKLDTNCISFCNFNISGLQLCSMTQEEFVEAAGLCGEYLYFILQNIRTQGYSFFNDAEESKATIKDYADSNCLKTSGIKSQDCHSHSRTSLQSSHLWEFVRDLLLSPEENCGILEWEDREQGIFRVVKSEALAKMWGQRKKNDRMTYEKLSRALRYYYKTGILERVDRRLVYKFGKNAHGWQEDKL
Summary of the method: as §1

[7] = target: T7, ETV3 (Homo sapiens, UniProt P41162-2 1-143)
T7 sequence: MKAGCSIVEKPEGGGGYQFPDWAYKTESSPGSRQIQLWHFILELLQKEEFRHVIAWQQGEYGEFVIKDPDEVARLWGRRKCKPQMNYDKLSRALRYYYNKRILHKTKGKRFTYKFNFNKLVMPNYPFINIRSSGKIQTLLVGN
Summary of the method: as §1

[8] = target: ETV6 (Homo sapiens, UniProt P41212 1-452)
Chain of ETV6 (P41212 whole entry): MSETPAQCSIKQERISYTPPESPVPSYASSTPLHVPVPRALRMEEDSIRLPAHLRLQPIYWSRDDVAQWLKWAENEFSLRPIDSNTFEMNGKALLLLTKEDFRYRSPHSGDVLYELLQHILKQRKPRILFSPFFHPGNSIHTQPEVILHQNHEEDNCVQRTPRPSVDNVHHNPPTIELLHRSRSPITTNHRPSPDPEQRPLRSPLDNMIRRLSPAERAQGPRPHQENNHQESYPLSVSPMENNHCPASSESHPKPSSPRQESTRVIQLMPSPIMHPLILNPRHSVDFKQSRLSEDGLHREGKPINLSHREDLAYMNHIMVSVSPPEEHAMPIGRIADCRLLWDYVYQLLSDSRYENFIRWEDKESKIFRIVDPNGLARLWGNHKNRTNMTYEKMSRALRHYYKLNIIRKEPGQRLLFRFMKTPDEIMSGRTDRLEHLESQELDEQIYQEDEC
Summary of the method: as §1

Row | Sequence | binding signal [1] | binding signal [2] | binding signal [3] | binding signal [4] | binding signal [5] | binding signal [6] | binding signal [7] | binding signal [8]
1 | CCTGTG | 1.08 fold enrichment (6-mer frequency, TF over GST control) | 1.02 fold enrichment (6-mer frequency, TF over GST control) | 1.03 fold enrichment (6-mer frequency, TF over GST control) | 1.02 fold enrichment (6-mer frequency, TF over GST control) | 1.07 fold enrichment (6-mer frequency, TF over GST control) | 1.06 fold enrichment (6-mer frequency, TF over GST control) | 1.07 fold enrichment (6-mer frequency, TF over GST control) | 1.06 fold enrichment (6-mer frequency, TF over GST control)
2 | TACACG | 1.06 fold enrichment (6-mer frequency, TF over GST control) | 1.03 fold enrichment (6-mer frequency, TF over GST control) | 1.11 fold enrichment (6-mer frequency, TF over GST control) | 1.18 fold enrichment (6-mer frequency, TF over GST control) | 1.15 fold enrichment (6-mer frequency, TF over GST control) | 1.13 fold enrichment (6-mer frequency, TF over GST control) | 1.08 fold enrichment (6-mer frequency, TF over GST control) | 1.07 fold enrichment (6-mer frequency, TF over GST control)
3 | CATCAC | 1.17 fold enrichment (6-mer frequency, TF over GST control) | 1.07 fold enrichment (6-mer frequency, TF over GST control) | 1.12 fold enrichment (6-mer frequency, TF over GST control) | 1.15 fold enrichment (6-mer frequency, TF over GST control) | 1.08 fold enrichment (6-mer frequency, TF over GST control) | 1.11 fold enrichment (6-mer frequency, TF over GST control) | 1.13 fold enrichment (6-mer frequency, TF over GST control) | 1.13 fold enrichment (6-mer frequency, TF over GST control)
4 | TTTGGG | 1.39 fold enrichment (6-mer frequency, TF over GST control) | 1.46 fold enrichment (6-mer frequency, TF over GST control) | 1.3 fold enrichment (6-mer frequency, TF over GST control) | 1.25 fold enrichment (6-mer frequency, TF over GST control) | 1.29 fold enrichment (6-mer frequency, TF over GST control) | 1.26 fold enrichment (6-mer frequency, TF over GST control) | 1.32 fold enrichment (6-mer frequency, TF over GST control) | 1.3 fold enrichment (6-mer frequency, TF over GST control)
5 | TCAATT | 1.13 fold enrichment (6-mer frequency, TF over GST control) | 1.29 fold enrichment (6-mer frequency, TF over GST control) | 1.17 fold enrichment (6-mer frequency, TF over GST control) | 1.15 fold enrichment (6-mer frequency, TF over GST control) | 1.12 fold enrichment (6-mer frequency, TF over GST control) | 1.13 fold enrichment (6-mer frequency, TF over GST control) | 1.21 fold enrichment (6-mer frequency, TF over GST control) | 1.14 fold enrichment (6-mer frequency, TF over GST control)
6 | TATACC | 1.27 fold enrichment (6-mer frequency, TF over GST control) | 1.15 fold enrichment (6-mer frequency, TF over GST control) | 1.24 fold enrichment (6-mer frequency, TF over GST control) | 1.26 fold enrichment (6-mer frequency, TF over GST control) | 1.15 fold enrichment (6-mer frequency, TF over GST control) | 1.22 fold enrichment (6-mer frequency, TF over GST control) | 1.26 fold enrichment (6-mer frequency, TF over GST control) | 1.21 fold enrichment (6-mer frequency, TF over GST control)
7 | TCCCGC | 1.47 fold enrichment (6-mer frequency, TF over GST control) | 1.44 fold enrichment (6-mer frequency, TF over GST control) | 1.34 fold enrichment (6-mer frequency, TF over GST control) | 1.5 fold enrichment (6-mer frequency, TF over GST control) | 1.65 fold enrichment (6-mer frequency, TF over GST control) | 1.59 fold enrichment (6-mer frequency, TF over GST control) | 1.37 fold enrichment (6-mer frequency, TF over GST control) | 1.5 fold enrichment (6-mer frequency, TF over GST control)
